The full ranking holds about 25,000 sequences; the median of “ln(normalized median fluorescence intensity)” is about 7.1, and the highest 2% start at about 10. Many of the other results were omitted from the sample, so the highest values are more common in it than they were.
System: PfSIP2 AP2 domain 1 (GST-tagged)
Experiment: gcPBM binding intensity (ln(normalized median fluorescence intensity)); higher = stronger DNA binding
Summary of the method: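 After 1 h on an Agilent 4 × 180k array of primer-extended double-stranded 36-bp intergenic genomic probes and negative controls, bound GST-tagged P. falciparum DNA-binding domains were detected with Alexa488 anti-GST antibody and scanned at 488 nm. The domains had been expressed in E. coli, and binding took place in 1× PBS with 1% milk, 0.2 mg/ml BSA, 0.5% salmon testes DNA and 0.03% Triton X-100. Binding intensity is the highest Masliner-normalised natural-log median intensity across replicate spots of either probe orientation.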

Sequence	gcPBM binding intensity (ln)
ATTATCAATATGAAGGTGCATTTAAATAATATTTAC	10.7
TAAAAAATTAATAAAGTGCATAAATATTACAATATT	8.14
TTTTTGTTCTATATGGTGCATGTTTATATTCGTATT	10.3
ATTTTAAAAAGGATAGTGCAAATGTTAAAATAGGAC	8.74
CATTTTATTCTATATGCATGTTAAAAAATGTGTTGA [TGCATGCA_site128]	7.12
ATTATTAAAAATATGGGTACATATTATTGTTATATA [XGTACX_site1958]	6.89
TACAGTTCAATGAAGGTGCAATTAATATATAAAATA	10.2
CATGCCGTTAAATTATGTACTTATTATTTTAATATG [XGTACX_site4209]	7.03
TGATTCTGTCATGGTGCACACCAGAACCATTATAAA [CACACA_site1965]	11.9
ATATATTTTTTTTAGCGTACATGCAAAAAAAAAAAA [XGTACX_site4590]	7.26
TTTATTAATAATTATACACACATATAAAATGAATAA [CACACA_site1359]	7.01
AATTTATATAATTTTGTGCACAATATTCATGTATAT	8.93
TTTTTCTAATTATGCACACATATCAAAATATTCAAT [CACACA_site2749]	9.18
TACCACATCGGTAAATGTACTTATAAAAAAAAAAAA [XGTACX_site3364]	6.83
AATAGTCGTGTGCATACACACCTTAACTATAATATA [CACACA_site6636]	7.41
TATGATACATAAATATGTACGTATAATATATATTTA [XGTACX_site7002]	6.96
TAAAGAAAAATATAAAGTACAAAAATAAAAAAAATA [XGTACX_site8226]	6.93
ATATAAATTTAATACACACCCAAAAAAAAAAAAAAA [CACACA_site3750]	6.89
TTTTATGCATGTGAAGTGCAAAATAAAAAATAAAAT [GTGCAC_site9612]	10.2
TAAAATATTTCAAAGGTGCAATGATAATTTAAGACG [GTGCAC_site9609]	10.4
ATATAATATGGTATTACACACTGTTAAAAGTATGGC [CACACA_site5190]	7.03
TAAATTATAACGTGCACACATATTTAAAATGAAATG [CACACA_site2820]	10.3
TATAATGCTCTTCTTTGTACATATTATGATTATATT [XGTACX_site2332]	7.15
CACATAAAATAAGGTGCATGCAAACGAGAAAATAAA [TGCATGCA_site75]	11

Sequence	gcPBM binding intensity (ln)
TTTATTTTTTACCAAGTGCAATATATTATAATAATA	7.77
TATCATATATGAAGGTGTACGATTTATTATATAAAT [XGTACX_site7010]	7.04
TTTTTAATTTTATATACACACATAAAATATATGAAG [CACACA_site3145]	7.01
ATATTATATATATACACACACACATGCATGCACATA [CACACA_site7917]	8.98
TACATCATCTATAAGGTGCATTTTAGTTCTATTAAA	10.8
ATAAATTTTTAAAAATATGAATTATGTAATTTGTGA [CACACA_negctrl_site1621]	6.92
TTTTTATTACATAATTAAAAAAAATAATAAAATAAA [XGTACX_negctrl_site249]	6.8
TTAACAAAACATAAGGTGCTTAAAATTTTATATCAC [GTGCAC_site9839]	7.96
AACTCATAGCGGTGTGCACACAAAAAATTAAAAAAA [CACACA_site3033]	8.94
AAATATAAGAAAAAGGTGCTTTTTTTTTTTTTTTTT [GTGCAC_site9700]	8.42
TATAAAACGGATGAACAACAAATCATATGGCACAAA [TGCATGCA_negctrl_site608]	7.23
TTATAATATATATAAAAGAAAAAAAATTATAATATA [CACACA_negctrl_site90]	6.69
ATTTATATTAAAAGTGTGCACTTTTTTTTTTTTTTT	10.1
AGTTATTTTTATATTTCACACACATATACTTTTACA [CACACA_site9357]	7.21
ATACTTTTATTTTTGGTGCATATATCATGTAGACGT	10.2
CATATAAATAGACACACACACACATATAAATAAATA [CACACA_site7156]	7.23
TTTTTCATATGACACACACACAAAAATAATGTGGAA [CACACA_site7692]	6.99
GAATTTATGAACTGTGCATGTAAAAAAAACAACAAA [TGCATGCA_site449]	8.15
ATATATATATTTATAGTGCATTTATATTAAAATATC [GTGCAC_site9818]	8.92
TACAGATACGGACACACACACACACCCAGACAAAAA [CACACA_site4432]	7.54
TACTTTTATATGAATACACACAGGAATATAAATATG [CACACA_site7647]	7.2
TATGTGTGCAAAAACTGTACACATTAAAGGTATATA [XGTACX_site7627]	7.54
TGAATATTCATATGCACACAAATTAATATACATAAT [CACACA_site442]	7.03
